# Data: PubChem BioAssay (NCI)
# Where “and” joins values, the source holds several entries; their conditions need not be identical. Identical values can stand only once. The panel holds about 79,000 compounds, 15% with a hit somewhere; the sample as a whole holds those more often. Some compounds were tested as several samples or in several runs, with calls that do not always agree. Calls of active or inactive are those of the source. Rule as the data show it: active = growth inhibition above about 70%; inactive = the rest.
# Legend:
# [1] = NCI Yeast Anticancer Drug Screen. Data for the rad52 strain (AID 147);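 also: 0% = growth of vehicle-treated control cultures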; conditions: S. cerevisiae rad52 mutant growth inhibition, stronger effect = higher value
# Outline: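 Measured: yeast growth inhibition. System: strain with a defined DNA damage repair alteration. Reference: vehicle-treated control cultures.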
# [2] = NCI Yeast Anticancer Drug Screen. Data for the wt1 strain (AID 149);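 also: 0% = growth of vehicle-treated wt1 cultures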; conditions: S. cerevisiae wt1 strain (SPY 50644) growth inhibition, stronger effect = higher value
# Outline: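 Measured: growth of wt1 yeast under compound versus vehicle treatment, reported as inhibition.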
# [3] = NCI Yeast Anticancer Drug Screen. Data for the rad50EPP+ strain (AID 151);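 also: 0% = growth of vehicle-treated control cultures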; conditions: S. cerevisiae rad50 mutant strain, stronger effect = higher value
# Outline: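 One strain with a rad50 alteration (rad50EPP+) was compound-treated, its growth then compared to that of vehicle controls.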
# [4] = NCI Yeast Anticancer Drug Screen. Data for the mgt1 strain (AID 153); conditions: S. cerevisiae mgt1 mutant growth inhibition, stronger effect = higher value
# Outline: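 After exposure of the mgt1 yeast mutant to compound, growth was measured and reported as inhibition compared with vehicle controls.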
# [5] = NCI Yeast Anticancer Drug Screen. Data for the rad50 strain (AID 155);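 also: 0% = growth of vehicle-only cultures of the same strain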; conditions: S. cerevisiae rad50 strain growth inhibition, stronger effect = higher value
# Outline: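 Growth of the mutant yeast was measured after compound exposure and referenced to vehicle-treated cultures.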
# [6] = NCI Yeast Anticancer Drug Screen. Data for the mec2-1 strain (AID 157); conditions: S. cerevisiae mec2-1 strain, stronger effect = higher value
# Outline: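 Test agents were screened against the mec2-1 yeast strain, with defined DNA repair or cell cycle alteration. Growth was scored as inhibition against vehicle-only controls.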
# [7] = NCI Yeast Anticancer Drug Screen. Data for the rad14 strain (AID 159);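 also: 0% = growth of vehicle-treated control cultures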; conditions: S. cerevisiae rad14 strain growth inhibition, stronger effect = higher value
# Outline: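 Here, inhibition of yeast growth was measured after compound exposure, using a strain with a genetic defect in DNA damage repair and vehicle-treated cultures as the reference.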
# [8] = NCI Yeast Anticancer Drug Screen. Data for the sgs1 mgt1 strain (AID 161);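 also: 0% = growth of cultures given vehicle only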; conditions: S. cerevisiae sgs1 mgt1 strain, stronger effect = higher value
# Outline: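 Mutant yeast exposed to compound; growth scored against vehicle-only wells.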
# [9] = NCI Yeast Anticancer Drug Screen. Data for the CLN2oe strain (AID 163);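 also: 0% = growth of vehicle-only control cultures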; conditions: S. cerevisiae CLN2oe strain, stronger effect = higher value
# Outline: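 Here, growth inhibition in a cell-cycle-altered yeast strain after compound exposure was quantified against vehicle control growth.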
# [10] = NCI Yeast Anticancer Drug Screen. Data for the cln2 rad14 strain (AID 165);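 also: 0% = growth equal to vehicle treated cultures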; conditions: S. cerevisiae cln2 rad14 strain, stronger effect = higher value
# Outline: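 Growth of compound-exposed yeast (cln2 rad14 genotype) measured and expressed as inhibition relative to vehicle.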
# [11] = NCI Yeast Anticancer Drug Screen. Data for the bub3 strain (AID 167); conditions: S. cerevisiae bub3 mutant strain, stronger effect = higher value
# Outline: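 Whole-cell yeast assay. The mutant strain was incubated with compounds, and growth inhibition was determined by comparison with vehicle-treated cells.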
# [12] = NCI Yeast Anticancer Drug Screen. Data for the wt2 strain (AID 169);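 also: 0% = growth of vehicle-treated yeast cultures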; conditions: S. cerevisiae wt2 strain growth inhibition, stronger effect = higher value
# Outline: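 Genetically defined yeast strains from a DNA-repair/cell-cycle panel were used. Compound-exposed yeast growth was measured, and the inhibition was calculated relative to vehicle treatment.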
# [13] = NCI Yeast Anticancer Drug Screen. Data for the mlh1 strain (AID 171);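 also: 0% = growth of vehicle-treated control cultures of the same strain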; conditions: S. cerevisiae mlh1 strain growth inhibition, stronger effect = higher value
# Outline: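 Here the genetically defined yeast mutant is grown with each compound, and the extent to which its growth falls below that of vehicle-exposed cells is reported.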
# [14] = NCI Yeast Anticancer Drug Screen. Data for the sgs1 strain (AID 173);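 also: 0% = growth of vehicle-only control cultures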; conditions: S. cerevisiae sgs1 mutant, stronger effect = higher value
# Outline: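 Relative growth inhibition, referenced to vehicle, was determined in a yeast strain with a defined alteration affecting DNA damage repair or cell cycle control after compound exposure.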
# [15] = NCI Yeast Anticancer Drug Screen. Data for the mlh1 rad18 strain (AID 175); conditions: S. cerevisiae mlh1 rad18 strain growth inhibition, stronger effect = higher value
# Outline: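 In this whole-cell yeast screen, a strain with altered DNA damage repair is challenged with compound, and its growth is measured against matched vehicle-treated controls.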
# [16] = NCI Yeast Anticancer Drug Screen. Data for the rad18 strain (AID 177); conditions: S. cerevisiae rad18 mutant growth inhibition, stronger effect = higher value
# Outline: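 Screen uses a yeast strain with a defined lesion in DNA damage repair; compound effect is read as loss of growth compared to untreated vehicle cultures.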
# [17] = at 5.0 µM (retest, dose inferred, filed as 0.5)
# [18] = at 50.0 µM (retest, dose inferred, filed as 5.0)
compound,measurement,setting,value
Nc1ncnc2c1ncn2C1OC(CO)CC1O (stereo not drawn),growth inhibition,[1]; at 1.2 µM,-20% (inactive)
same,growth inhibition,[1]; at 3.7 µM,-10% (inactive)
same,growth inhibition,[1]; at 11.0 µM,24% (inactive)
same,growth inhibition,[1]; at 33.0 µM,71% (active)
same,growth inhibition,[1]; at 100.0 µM,91% (active)
same,growth inhibition,[2]; at 1.2 µM,-25% (inactive)
same,growth inhibition,[2]; at 3.7 µM,-10% (inactive)
same,growth inhibition,[2]; at 11.0 µM,-4% (inactive)
same,growth inhibition,[2]; at 33.0 µM,54% (inactive)
same,growth inhibition,[2]; at 100.0 µM,87% (active)
same,growth inhibition,[3]; at 1.2 µM,-16% (inactive)
same,growth inhibition,[3]; at 3.7 µM,-12% (inactive)
same,growth inhibition,[3]; at 11.0 µM,-10% (inactive)
same,growth inhibition,[3]; at 33.0 µM,-25% (inactive)
same,growth inhibition,[3]; at 100.0 µM,0% (inactive)
same,growth inhibition,[4]; at 1.2 µM,-37% (inactive)
same,growth inhibition,[4]; at 3.7 µM,-3% (inactive)
same,growth inhibition,[4]; at 11.0 µM,10% (inactive)
same,growth inhibition,[4]; at 33.0 µM,62% (inactive)
same,growth inhibition,[4]; at 100.0 µM,89% (active)
same,growth inhibition,[5]; at 1.2 µM,-9% (inactive)
same,growth inhibition,[5]; at 3.7 µM,-3% (inactive)
same,growth inhibition,[5]; [17],63% (inactive) and 14% (inactive)
same,growth inhibition,[5]; at 11.0 µM,30% (inactive)
same,growth inhibition,[5]; at 33.0 µM,76% (active)
same,growth inhibition,[5]; [18],90% (active)
same,growth inhibition,[5]; at 50.0 µM,87.8% (active) and 6.15% (inactive) and 79.6% (active)
same,growth inhibition,[5]; at 100.0 µM,91% (active)
same,growth inhibition,[6]; at 1.2 µM,-7% (inactive)
same,growth inhibition,[6]; at 3.7 µM,-8% (inactive)
same,growth inhibition,[6]; [17],63% (inactive) and 17% (inactive)
same,growth inhibition,[6]; at 11.0 µM,7% (inactive)
same,growth inhibition,[6]; at 33.0 µM,72% (active)
same,growth inhibition,[6]; [18],92% (active) and 91% (active)
same,growth inhibition,[6]; at 50.0 µM,88% (active) and -5.4% (inactive) and 76.5% (active)
same,growth inhibition,[6]; at 100.0 µM,92% (active)
same,growth inhibition,[7]; at 1.2 µM,-15% (inactive)
same,growth inhibition,[7]; at 3.7 µM,-1% (inactive)
same,growth inhibition,[7]; at 11.0 µM,27% (inactive)
same,growth inhibition,[7]; at 33.0 µM,76% (active)
same,growth inhibition,[7]; at 100.0 µM,94% (active)
same,growth inhibition,[8]; [17],-20% (inactive) and 14% (inactive)
same,growth inhibition,[8]; [18],89% (active) and 90% (active)
same,growth inhibition,[8]; at 50.0 µM,87.5% (active) and 2.25% (inactive) and 72.8% (active)
same,growth inhibition,[9]; at 1.2 µM,17% (inactive)
same,growth inhibition,[9]; at 3.7 µM,9% (inactive)
same,growth inhibition,[9]; at 11.0 µM,27% (inactive)
same,growth inhibition,[9]; at 33.0 µM,47% (inactive)
same,growth inhibition,[9]; at 100.0 µM,85% (active)
same,growth inhibition,[10]; [17],10% (inactive) and 9% (inactive)
same,growth inhibition,[10]; [18],87% (active) and 68% (inactive)
same,growth inhibition,[10]; at 50.0 µM,81.8% (active) and -27.8% (inactive) and 59.8% (inactive)
same,growth inhibition,[11]; at 1.2 µM,-6% (inactive)
same,growth inhibition,[11]; at 3.7 µM,-2% (inactive)
same,growth inhibition,[11]; [17],34% (inactive) and 22% (inactive)
same,growth inhibition,[11]; at 11.0 µM,34% (inactive)
same,growth inhibition,[11]; at 33.0 µM,77% (active)
same,growth inhibition,[11]; [18],92% (active)
same,growth inhibition,[11]; at 50.0 µM,89.3% (active) and -3.15% (inactive) and 83% (active)
same,growth inhibition,[11]; at 100.0 µM,92% (active)
same,growth inhibition,[12]; at 1.2 µM,-7% (inactive)
same,growth inhibition,[12]; at 3.7 µM,-3% (inactive)
same,growth inhibition,[12]; at 11.0 µM,13% (inactive)
same,growth inhibition,[12]; at 33.0 µM,66% (inactive)
same,growth inhibition,[12]; at 100.0 µM,91% (active)
same,growth inhibition,[13]; at 1.2 µM,-22% (inactive)
same,growth inhibition,[13]; at 3.7 µM,-5% (inactive)
same,growth inhibition,[13]; at 11.0 µM,15% (inactive)
same,growth inhibition,[13]; at 33.0 µM,66% (inactive)
same,growth inhibition,[13]; at 100.0 µM,91% (active)
same,growth inhibition,[14]; at 1.2 µM,-14% (inactive)
same,growth inhibition,[14]; at 3.7 µM,2% (inactive)
same,growth inhibition,[14]; at 11.0 µM,25% (inactive)
same,growth inhibition,[14]; at 33.0 µM,72% (active)
same,growth inhibition,[14]; at 100.0 µM,90% (active)
same,growth inhibition,[15]; [17],39% (inactive) and 11% (inactive)
same,growth inhibition,[15]; [18],91% (active) and 92% (active)
same,growth inhibition,[15]; at 50.0 µM,89.5% (active) and 1.35% (inactive) and 82.9% (active)
same,growth inhibition,[16]; at 1.2 µM,4% (inactive)
same,growth inhibition,[16]; at 3.7 µM,4% (inactive)
same,growth inhibition,[16]; at 11.0 µM,52% (inactive)
same,growth inhibition,[16]; at 33.0 µM,82% (active)
same,growth inhibition,[16]; at 100.0 µM,92% (active)
